Bioassay records: PubChem BioAssay, several laboratories
Gli-Sufu antag: Gli-Sufu pathway antagonists, primary screen, luciferase luminescence, Sufu-KO-LIGHT cells, uHTS. Sufu-KO-LIGHT fibroblasts, Gli luciferase reporter luminescence. inhibition, % at 5 µM. 0.74% of 340,000 active. AID 588413, 2011;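 active means inhibition above about 55%, limit read from the data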;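 further: 0% = DMSO-treated cells and 100% = wells with medium but no cells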
Jurkat NFkB inh: inhibitors of induced NF-kB luciferase reporter, primary screen, TCR NF-kB activation inhibitor project, cell-based, luminescence, uHTS; AID 435003, 2010; inhibition, % at 4 µM; Jurkat, PMA/ionomycin-induced NF-kB luciferase reporter; 0.53% of 330,000 active; in the data active means inhibition above about 50%
697 NFkB inh: inhibitors of PMA/ionomycin-induced NF-kB reporter, 697 cells, primary screen, B-cell NF-kB inhibitor project, cell-based, luminescence, uHTS | 0.33% of 330,000 active | inhibition, % at 4 µM | 697 B-cell NF-kB luciferase reporter, 16 h; in the data active means inhibition above about 35%
Mdm2-MdmX inh: inhibitors of human Mdm2-MdmX association, primary screen, cell-based, luminescence, split luciferase, SaOS-2, uHTS. Protein Mdm4 (Homo sapiens) + E3 ubiquitin-protein ligase Mdm2 (Homo sapiens), …. SaOS-2 split-luciferase Mdm2/MdmX complementation. inhibition, % at 8 µM. 3% of 330,000 active. AID 485346, 2010;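 active means inhibition of at least 50% at 8 µM in the primary screen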
Target sequence (O15151 whole entry, looked up): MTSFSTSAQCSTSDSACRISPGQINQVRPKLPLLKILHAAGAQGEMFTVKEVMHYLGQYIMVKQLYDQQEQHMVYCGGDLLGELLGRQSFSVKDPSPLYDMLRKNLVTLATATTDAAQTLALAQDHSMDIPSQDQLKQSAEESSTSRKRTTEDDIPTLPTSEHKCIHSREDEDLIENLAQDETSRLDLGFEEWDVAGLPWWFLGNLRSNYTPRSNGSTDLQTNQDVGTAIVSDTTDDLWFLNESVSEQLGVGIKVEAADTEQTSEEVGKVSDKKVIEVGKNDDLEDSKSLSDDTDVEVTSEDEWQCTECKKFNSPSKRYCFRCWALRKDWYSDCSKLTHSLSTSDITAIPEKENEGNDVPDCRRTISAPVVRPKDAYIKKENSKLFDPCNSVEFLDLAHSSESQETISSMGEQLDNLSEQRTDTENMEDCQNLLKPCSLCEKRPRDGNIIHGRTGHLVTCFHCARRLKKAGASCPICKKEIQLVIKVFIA
Target sequence (Q00987 whole entry, looked up): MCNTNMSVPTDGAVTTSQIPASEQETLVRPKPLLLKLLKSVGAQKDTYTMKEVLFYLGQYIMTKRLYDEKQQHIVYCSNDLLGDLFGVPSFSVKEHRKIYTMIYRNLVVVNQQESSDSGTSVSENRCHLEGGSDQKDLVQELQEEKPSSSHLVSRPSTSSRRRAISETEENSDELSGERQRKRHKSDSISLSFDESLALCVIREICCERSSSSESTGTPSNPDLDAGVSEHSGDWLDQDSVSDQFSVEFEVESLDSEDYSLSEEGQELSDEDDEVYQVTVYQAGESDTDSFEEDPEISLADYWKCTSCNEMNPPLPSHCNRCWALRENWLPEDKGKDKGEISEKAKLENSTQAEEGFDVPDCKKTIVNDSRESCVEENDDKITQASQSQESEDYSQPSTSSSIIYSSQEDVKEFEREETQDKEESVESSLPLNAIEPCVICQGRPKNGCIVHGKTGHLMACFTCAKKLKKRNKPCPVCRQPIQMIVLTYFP
Shn3 inh set2: reduction of Shn3 3'UTR firefly luciferase signal, primary screen, Schnurri-3 inhibitor project, cell-based, Clone20 osteoblasts, set 2. inhibition, % at 12.5 µM. 0.52% of 360,000 active. AID 588674, 2011. Clone20 osteoblast Shn3 3'UTR firefly luciferase, 24 h;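 active means mean inhibition of at least 75% with every replicate also reaching 75%; inconclusive means mean inhibition at least 75% but some replicate below; inactive means mean inhibition below 75%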;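 further: 0% = median of neutral control wells and 100% = pilot-screen positive control compound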
Jurkat NFkB conf: PMA/ionomycin-induced NF-kB reporter inhibitors, Jurkat retest, confirmation, T-cell NF-kB inhibitor project, cell-based, luminescence, single concentration | shares compounds with Jurkat NFkB inh | Jurkat NF-kB luciferase, 16 h | inhibition, % at 4 µM | 27% of 2,700 active | AID 435020, 2010;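 active means inhibition reaching about 45% at 4 µM in either replicate, limit read from the data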;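 further: plate controls were PMA/ionomycin stimulated DMSO wells for no effect and unstimulated DMSO wells for full effect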
697 NFkB conf: PMA/ionomycin-induced NF-kB reporter inhibitors, 697 retest, confirmation, B-cell NF-kB inhibitor project, cell-based, luminescence, single concentration; AID 449746, 2010; 35% of 2,000 active; shares compounds with 697 NFkB inh; inhibition, % at 4 µM; 697 B-cell NF-kB luciferase, 16 h; in the data active means inhibition mostly above about 28%, no sharp cut-off; inactive means mostly below about 22%
Mdm2-MdmX conf: Mdm2-MdmX complex disruptors, retested hits, confirmation, luminescence, single concentration. shares compounds with Mdm2-MdmX inh. Mdm2-MdmX binding, luminescent assay. inhibition, % at 8 µM. 55% of 10,000 active; in the data active means inhibition above about 40%
FLuc counter: full-length luciferase signal inhibition, confirmation, counter-screen for Mdm2/MdmX interaction inhibitor project, cell-based, single concentration, SaOS-2. shares compounds with Mdm2-MdmX inh. SaOS-2 full-length luciferase counterscreen, luminescence. inhibition, % at 8 µM. 77% of 6,200 active;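 active means mean inhibition at 8 µM reaching about 37%, which flags the compound as non-specific, limit read from the data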;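 further: p53-null SaOS-2 cells with luciferase driven by a doxycycline-inducible promoter; compound on cells about two nights before reading with doxycycline added after day one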
* hit, by the source's call; i = inactive; ? = inconclusive; . = not tested or not shown. The list is not random: actives were taken first. Their share in the collection is about 3.8%.

SMILES | Gli-Sufu antag | Jurkat NFkB inh | 697 NFkB inh | Mdm2-MdmX inh | Shn3 inh set2 | Jurkat NFkB conf | Mdm2-MdmX conf | FLuc counter | others
COc1cc2c(c(OC)c1OC)-c1ccc(SC)c(=O)cc1C(NC=O)CC2 (centres undefined) | 46.8 | . | . | . | 6.4 | . | . | .
COc1ccc(-c2cc3cc(F)ccc3cn2)cc1 | -117.6 | -5.6 | -254.7 | -143.8 | -51.6 | . | . | . | 697 NFkB conf=-263.4
CCC(=O)NCc1cc(-c2nn(C)c(=O)c3ccccc23)ccc1C | 12.6 | -2.6 | 4.5 | 25.7 | 16.7 | . | . | .
O=C(CN(Cc1ccc(Br)cc1)S(=O)(=O)c1ccccc1)NCc1cccnc1 | -6.3 | -19.8 | -65.6 | -8.6 | -15.4 | . | . | .
COc1ccc(N(C(=O)c2ccccc2C)S(=O)(=O)c2cccs2)cc1 | 46.5 | 66.5* | -1.0 | 59.1* | -37.6 | 47.7 | 52.6* | 104.8*
CCCCC(=NCCc1c(C)[nH]c2ccc(OC)cc12)C1=C(O)CC(c2ccccc2)CC1=O (centres undefined) | 23.4 | 69.0* | -55.5 | 59.6* | 19.5 | 13.4 | 54.0* | 66.1*
O=C(Nc1ccc2c(c1)OCO2)c1ccc(Cl)cc1Cl | -151.4 | -156.6 | -210.6 | -110.5 | -80.0 | -65.2 | . | .
Cc1cc(C)nc(SC2=CS(=O)(=O)c3ccccc32)n1 | 12.6 | 49.7 | 0.0 | 46.1 | 31.8 | . | . | .
O=C(NC1CCCCC1)C1CCCN1S(=O)(=O)c1ccc(Cl)cc1 (centres undefined) | 13.8 | -36.4 | 5.0 | -14.2 | 12.6 | . | . | .
Cc1ccc2cccc(NS(=O)(=O)c3ccccc3)c2n1 | 53.9 | 98.6* | -7.7 | 83.8* | . | 42.9 | 95.0* | 23.1
O=C1c2c(O)ccc(O)c2C(=O)c2c(NCCNCCO)ccc(NCCNCCO)c21 | 77.4* | 100.1* | 73.7* | 99.7* | 92.6* | 88.8* | 98.0* | 1.6 | 697 NFkB conf=-62.9
CCN(CC)c1ccc(-c2nn3c(-c4n[nH]c5c4CCC5)nnc3s2)cc1 | 46.2 | 58.3* | -9.0 | 50.8* | 37.0 | 54.0* | 59.0* | 102.1*
O=S1(=O)C=C(Sc2nnc(-c3ccccc3)o2)c2ccccc21 | -2.5 | 89.5* | -43.7 | 80.1* | 98.0* | 65.2* | 99.8* | 50.4*
O=C(Nc1nc(-c2ccccc2)cs1)c1ccc(N2CCOCC2)c([N+](=O)[O-])c1 | 45.4 | 52.2* | 11.9 | 54.5* | 81.9 | 57.1* | 52.0* | 56.1*
Cc1ccc(S(=O)(=O)NCCCNS(=O)(=O)c2ccccc2Br)cc1 | 8.5 | . | 9.7 | -12.0 | 61.1 | . | . | .
O=C(CSc1nnc(-c2ccccn2)o1)Nc1ccc(F)cc1 | -104.3 | -80.3 | -7.8 | -23.4 | -67.4 | . | . | .
C[C@@H](CO)NC(=O)c1ccc2c3n(nc2c1)-c1ccccc1CO3 | -33.0 | -98.6 | -91.9 | -101.9 | 2.6 | . | . | .
O=c1oc(C2(O)CCCCC2)cc2ccc(-c3ccc4[nH]ccc4c3)cc12 | 3.5 | -168.2 | i | 81.5* | -10.9 | -75.3 | 61.0* | 41.2* | 697 NFkB conf=i
CCN1CCN(Cc2ccc(NC(=O)c3ccc(C)c(NC(=O)C(=O)c4c[nH]c5ccccc45)c3)cc2C(F)(F)F)CC1 | 26.9 | 95.3* | 0.3 | 100.3* | ? | 23.6 | 93.0* | 30.8
COc1ccc(-c2cc(C(=O)Nc3cc(C)ccc3O)no2)cc1 | -41.8 | 62.4* | -143.1 | 56.5* | -28.5 | -33.6 | -9.9 | .
CCn1cc2nc(SCC(=O)Nc3ccc(OC)cc3OC)n(Cc3ccc(OC)cc3)c(=O)c2n1 | -0.2 | 51.5* | -22.5 | 50.3* | 26.1 | 29.9 | 42.0* | 52.1*
Cc1ccc(C(=O)Sc2cccccc2=O)cc1 | 75.0* | 90.3* | -85.6 | 100.2* | 95.6* | 14.3 | 82.0* | 22.6
Oc1cccc2ccc(/C=C/c3cccs3)nc12 | 6.7 | -189.0 | -176.7 | -30.8 | -9.1 | -145.7 | . | .
Nc1c2c(nc3sc4c(c13)CCCCC4)CCCCC2 | -90.0 | -177.2 | -259.7 | -93.3 | -5.5 | -97.6 | . | . | 697 NFkB conf=-203.5
Cc1cccc(-c2cc3nc4c(c(NCc5ccco5)n3n2)CCCC4)c1 | -57.9 | -154.2 | -263.9 | -70.3 | 3.9 | -99.3 | . | . | 697 NFkB conf=-294.8
SMILES | Gli-Sufu antag | Jurkat NFkB inh | 697 NFkB inh | Mdm2-MdmX inh | Shn3 inh set2 | Jurkat NFkB conf | Mdm2-MdmX conf | FLuc counter | others
COc1cc([N+](=O)[O-])cc(/C=N/NC(=O)c2ccc(NC(=O)c3ccc(C)cc3)cc2)c1O | 27.2 | 86.2* | 81.2* | 87.6* | 62.3 | 54.7* | 93.5* | 33.2 | 697 NFkB conf=77.2*
CCOC(=O)c1c(NC(=O)CSc2nnc(-c3c[nH]c4ccccc34)n2CCOC)sc2c1CCCC2 | 9.9 | 11.9 | -2.4 | 42.5 | -18.5 | . | . | .
CC(=O)c1ccc(NC(=O)Nc2ccc(Cl)cc2)cc1 | -66.7 | -152.7 | -128.5 | -74.2 | -47.8 | -84.5 | . | .
COc1cc(/C=C2/SC(=Nc3ccc(O)cc3)NC2=O)ccc1O | -21.9 | 59.1* | -82.9 | 74.1* | 0.4 | 38.7 | 72.0* | 68.2*
C=CCSc1nnc(-c2ccc(Cl)cc2Cl)o1 | -60.6 | -150.2 | -125.1 | -126.3 | -77.7 | -102.6 | . | .
CCOc1ccccc1N1CCN(C(=O)c2cc3ccccc3cc2OC)CC1 | 10.9 | 56.7* | -46.4 | 57.1* | 7.9 | 8.1 | 80.0* | 69.3*
Cc1cccnc1Nc1nc(-c2ccccc2)cs1 | -99.2 | -151.8 | -252.1 | -219.4 | -99.0 | -93.2 | . | . | 697 NFkB conf=-232.3
COc1cc(C2C3=C(Nc4ncnn42)c2ccccc2CC3)cc(OC)c1OC (centres undefined) | 35.6 | 75.4* | 3.9 | 65.9* | 11.1 | 60.8* | 67.3* | 130.6*
O=C(NNC(=O)C12CC3CC(CC(C3)C1)C2)c1ccccn1 | 2.1 | 72.1* | 23.3 | 54.1* | -14.5 | 23.4 | 54.5* | 50.8*
CCOc1ccc2ccccc2c1C(=O)N1CCN(c2ccccc2)CC1 | 6.5 | 67.7* | -10.9 | 57.6* | -4.6 | 8.9 | 54.1* | 50.8*
COCCn1c(SCC(=O)N2CCCC2=O)nnc1-c1ccncc1 | . | . | . | . | 0.2 | . | . | .
Cc1cc(C)n2nc(C(=O)Nc3ccc4c(c3)OCO4)cc2n1 | -71.0 | -188.2 | -164.3 | -56.4 | -54.1 | -79.6 | . | .
